# Nrf2 block = blocks Nrf2 signaling; A549 ARE-Fluc reporter, luciferase luminescence, 18-24 h; Potency, µM (doses to about 46 µM), most hits filed as inhibitors; 360,000 tested, 2.1% active; note: nearly all actives have a fitted effect of over 60% in size
#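 Concentration-response testing used A549 ARE_Fluc cells at 5000 cells/well. Following an 18-24 h compound incubation, viability was read by fluorescence (Ex 405/Em 525) and luciferase output by luminescence.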
# PINK1 modulator = modulators of PINK1 expression | PINK1 immunofluorescence, high-content cytometry, 24 h | Potency, µM (doses to about 76.6 µM), hits mostly activators | 410,000 tested, 0.2% active; active = well fitted activation curve with a large enough effect; inconclusive = small, poorly fitted or top-dose-only effect; cell line not stated here; note: nearly all actives have a fitted effect of over 65% in size
#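 PINK1 protein level read as immunofluorescence by microplate cytometer in a fixed, stained stable cell line after 24 h exposure to five compound concentrations, with CCCP as control.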
# Epigenetic derep = derepresses silenced GFP reporter in murine cells; murine LDR cells, GFP reporter derepression, 30 h; Potency, µM (titrated, usually from 53.9 µM), most hits filed as activators; 280,000 tested, 0.2% active; AID 1865; note: nearly all actives have a fitted effect of over 60% in size
#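 Murine LDR cells carrying a silenced, genomically integrated CMV-driven GFP reporter were exposed to compound for 30 hours at 37 C. After PBS washes, GFP-positive cells (20–120 um objects) were counted by laser-scanning microplate cytometry.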
# Nrf2 ARE act = activates Nrf2 signaling; AREc32 ARE-luciferase reporter (MCF7-derived line), luminescence, 24 h; Potency, µM (titrated, usually from 46.1 µM), hits mostly activators; 410,000 tested, 0.31% active; note: nearly all actives have a fitted effect of over 65% in size
#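 AREc32 cells carrying an ARE-driven firefly luciferase reporter were seeded at 1000 cells/well in OPTI-MEM with 5% FBS, then exposed to compound for 24 hr at 37 deg C. Luminescence was read with Steady-Glo after 30 min at RT.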
# A549 tox = kills or reduces viability of A549 cells in Nrf2 counter-screen; A549 ARE-Fluc cells, CellTiter-Fluor viability, 18-24 h; Potency, µM (doses to about 46 µM), usual class: inhibitors; 390,000 tested, 0.16% active
#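 Cytotoxicity counterscreen: CellTiter-Fluor fluorescence was measured in A549 ARE_Fluc cells after 18-24 h of compound exposure in a concentration series. The subsequent BugLite luminescent read reports ARE-luciferase activity.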
# Hits are given with their value; i = inactive; ? = inconclusive; nt = not tested or not shown; [ ] = another dose, or the depositor's remark. Most compounds without a hit are left out; they make up all but 2.4% or so of the library. Unless noted, calls come from the whole dose curve; as a rule, active = well fitted curve in the direction sought with a large enough effect; inconclusive = small, poorly fitted or top-dose-only effect, or another doubt; inactive = no such curve, though single readings can be large; an effect the other way counts as inactive or inconclusive.
SMILES,Nrf2 block,PINK1 modulator,Epigenetic derep,Nrf2 ARE act,A549 tox
COC(=O)CCC(NC(=O)OCc1ccccc1)C(=O)NC(CC(C)C)C(=O)OC (stereo unspecified),i,i,i,i,i
CC(=NNC(=O)c1ccncc1)c1ccccc1O,?,i,nt,i,i
CC(=O)N1CCCc2cc(S(=O)(=O)N3CCCC(C(=O)N4CCN(c5cc(C)ccc5C)CC4)C3)ccc21 (stereo unspecified),7.3µM,i,i,i,i
CC(C)COc1ccc(C(=O)Nc2nnc(S(=O)(=O)N(C)Cc3ccco3)s2)cc1,?,i,i,i,i
CCOC(=O)C1CCN(C(=O)c2ccc(OCC(=O)Nc3cccc(C(F)(F)F)c3)cc2)CC1,i,i,nt,i,i
CCCNC(=S)N1CCN(c2nc(-c3ccc(C)cc3)cs2)CC1,23µM,i,nt,i,i
COc1ccc(-c2cc(C(=O)NCCc3ccccc3)c3c(-c4ccc(Cl)cc4)[nH]nc3n2)cc1,23µM,i,i,i,?
FC(F)(F)c1cccc(N2CCN(C(=S)NC3CCCCC3)CC2)c1,16.4µM,31.6µM,i,i[9.22 µM],i
CC(=NNc1nc2ccccc2o1)c1cc2ccccc2cn1,?,i,nt,i,10µM
CC(=O)Nc1ccc(C(=O)N/N=C/c2cc(Br)cc(Br)c2O)cc1,15µM,i,i,i,i
CCOc1cc(C)nc(NCCc2ccc(OC)c(OC)c2)n1,25.9µM,nt,i,i,i
Cc1ccc2c(c1)N(C)/C(=C/c1cccc[n+]1C)S2,6.5µM,?,nt,i,?
COC(=O)[C@H](Cc1ccccc1)NC(=O)O[C@@H]1C(=O)c2ccc(OC)cc2O[C@H]1c1ccc2c(c1)OCO2,nt,nt,i,nt,nt
COc1ccc(-c2cc(C(=O)Nc3ccccc3N3CCOCC3)c3ccccc3n2)cc1OC,15µM,i,i,i,i
CC(=O)c1cccc(NC(=O)c2ccc(CN3CCc4ccccc4C3)cc2)c1,i,i,nt,i,i
COc1ccc(-c2csc(N3CCN(C(=O)c4ccccc4)CC3)n2)cc1,13µM,i,i,i,i
COC1=CC(=O)c2ccccc2C1=O,23µM,i,nt,i,?
Cc1c(C(=O)N(Cc2cccc(F)c2)C2CCS(=O)(=O)C2)oc2cc(Br)ccc12 (stereo unspecified),13µM,i,i,i,i
O=C(CN1C(=O)c2ccccc2S1(=O)=O)c1ccccc1F,?,i,nt,i,i
O=C(Nc1ccc(OC(F)F)c(Cl)c1)c1ccccn1,?,i,i,i,i
Cn1nc(C(=O)N2CCCC2)c2ccccc2c1=O,i,i,i,i,i
O=C1c2ccccc2C2=Nc3ccccc3SC(c3cccc(F)c3)C12 (stereo unspecified),?,39.8µM,i,i,?
O=C(CCS(=O)(=O)c1ccc(Cl)cc1)Nc1nc(-c2ccncc2)cs1,i,i,nt,11µM,i
Cc1ccc(S(=O)(=O)N2C[C@@H]3[C@H]4CC[C@H](C4)[C@@H]3[C@@H](C)[C@@H]2c2ccco2)cc1,?,i,nt,i,i
CCCc1c(C(=O)N/N=C(\C)c2ccccc2O)nnn1-c1nonc1N,nt,i,nt,i,nt
SMILES,Nrf2 block,PINK1 modulator,Epigenetic derep,Nrf2 ARE act,A549 tox
C[C@@H]1C[C@@H]2OC(=O)[C@]3(C)[C@H]2[C@@H](OC3(C)O)[C@]2(C)C(=O)C=C[C@H]12 (stereo partly specified),i,i,i,14µM,i
CC(OC(=O)c1ccc2c(c1)OCCO2)C(=O)NC1CCCCC1C (stereo unspecified),18.4µM,i,nt,i,i
CCCCOc1ccc(CSc2nnc(C)n2N)cc1[N+](=O)[O-],i,i,i,i,i
CC(C)C(=O)Nc1ccc(C(=O)N/N=C/c2cc(Br)cc(Br)c2O)cc1,?,i,?,i,?
OCCN(Cc1cccnc1)Cc1ccccn1,i,i,nt,i,21µM
CC(C)Cn1cc(NC(=O)N2CCN(c3cccc(C(F)(F)F)c3)CC2)c2ccccc2c1=O,i,i,i,i,i
Cc1nc(C)n(CC(=O)NCC2Cc3cc(-c4cccc(OC(F)(F)F)c4)ccc3O2)n1 (stereo unspecified),nt,i,nt,nt,nt
Cc1csc2c(N3CCN(C(=S)Nc4ccc(F)cc4F)CC3)ncnc12,18µM,i,i,i,i
Cc1ccc([N+](=O)[O-])cc1S(=O)(=O)Nc1cccc(S(=O)(=O)Nc2ccccc2C(=O)O)c1,i,i,nt,i,i
O=C(NCCCc1nc2ccccc2n1CCCOc1ccccc1)C1CCCCC1,i,i,nt,nt,i
Nn1c(SCC(=O)NCc2ccccc2)nnc1C1CC1,?,5µM,i,i,i[1.84 µM]
O=C(Nc1nc(-c2ccc3c(c2)OCCO3)cs1)c1ccc(S(=O)(=O)N2CCCCC2)cc1,?,?,i,i,i
CN(c1ccccc1)S(=O)(=O)c1cccc(NC(=O)c2ccc3ncsc3c2)c1,16µM,i,i,i,i
CCOC(=O)C1CCCN(S(=O)(=O)CCNC(=O)c2cccc(OC)c2)C1 (stereo unspecified),18µM,i,nt,i,i
Cc1ccc(NC(=O)CNc2cccc(S(=O)(=O)N3CCCC3)c2)cc1F,?,i,nt,i,i
COc1cc2oc3ccc(C#Cc4ccccn4)cc3c(=O)c2cc1OC,i,i,nt,i,i
COc1cc2oc3cc(C#Cc4ccc(N)cc4)ccc3c(=O)c2cc1OC,16.4µM,i,nt,i,?
Cc1cccc(CNC(=O)c2cnn(-c3nccc(-c4cc5ccccc5o4)n3)c2C2CC2)n1,nt,i,nt,nt,nt
CCOc1ccc(N2CC(c3nc4ccccc4n3CCOc3ccc(CC)cc3)CC2=O)cc1 (stereo unspecified),i,i,i,i,i
O=C(Nc1cccc(-c2nc3ncccc3o2)c1)c1ccc(-c2cccc(Cl)c2Cl)o1,5.8µM,i,i,i,i
CCOc1cc(N(CC)CC)ccc1/C=C(/C#N)c1nc2ccccc2[nH]1,i,i,7.9µM,i,?
Cc1ccc(NC(=O)CSc2nnc(CCCCCNC(=O)OC(C)(C)C)o2)c(C)c1,16µM,i,i,i,i
C/C(=N\Nc1ccc([N+](=O)[O-])cc1[N+](=O)[O-])c1cccnc1,?,i,nt,i,i
Cc1ccnc(OC(C(=O)O)C(OCc2ccccc2)(c2ccccc2)c2ccc(C(F)(F)F)cc2)n1 (stereo unspecified),10.3µM,i,nt,i,i
COCC(=O)N1c2nc(C(C)C)nn2C2(CCCCC2)[C@@H]2CCCC[C@@H]21,i,i,i,i,i
SMILES,Nrf2 block,PINK1 modulator,Epigenetic derep,Nrf2 ARE act,A549 tox
Nc1ccc2cccnc2c1,nt,i,nt,nt,nt
Cc1ccc2c(=O)cc(C(=O)Nc3c(C)n(C)n(-c4ccccc4)c3=O)oc2c1,i,i,i,i,i
Cc1nc2ccc(NC(=O)c3cccc(S(=O)(=O)N(C)c4ccccc4)c3)cc2s1,21µM,i,i,i,?
CCN1CCN(C(c2cccc(OC)c2OC)c2nnnn2Cc2ccco2)CC1 (stereo unspecified),i,i,i,i,i
CCN(CC)c1ccc(S(=O)(=O)Nc2cc(Cl)ccc2Cl)cc1NC(=S)NC(=O)C1CCCC1,18µM,?,i,i,i
COc1ccc(S(=O)(=O)N2CCCCC2)cc1NC(=O)c1[nH]c(C)c(C(C)=O)c1C,18µM,i,nt,i,i
Nc1ccc(OC(=O)Nc2ccc(O)cc2)cc1,21µM,i,i,i,i

# Bioassay records as filed in PubChem.
